Results taken from PubChem BioAssay AID1159580 (chemical genetic matrix, 2015).
Out of some 5,500 compounds screened, about 2,000 (36%) were called active. About 18% were inconclusive and are not listed. Cut-off read from the data, not from the text of the source: active = normalized growth mostly below about 0.91 (no sharp cut-off); inconclusive = no clear call, values can overlap the other calls; inactive = mostly above about 0.92. This is one part of the list.

Experiment: chemical genetic growth profiling, strain panel (AID 1159580);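 note: tested at 20 µM; growth read once vehicle control cultures reached saturation at 30 °C; 1 = growth at the plate median or of vehicle wells; lower values mean less growth of the strain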
Conditions: growth OD

Measured: normalized growth

COC(=O)c1cc(OC)c(=O)c2c(OC)c(OC)ccc2c1
inactive: S. cerevisiae deletion strains, locus YBR021W, strain FUR4, active compounds read low 1.02 | S. cerevisiae deletion strains, locus YBR229C, strain ROT2, active compounds read low 1.01 | S. cerevisiae deletion strains, locus YCL029C, strain bik1, active compounds read low 0.969 | S. cerevisiae deletion strains, locus YDL035C, strain GPR1, active compounds read low 1.03 | S. cerevisiae deletion strains, locus YDL074C, strain BRE1, active compounds read low 1.08 | S. cerevisiae deletion strains, locus YDL101C, strain DUN1, active compounds read low 1.01 | S. cerevisiae deletion strains, locus YDL134C, strain PPH21, active compounds read low 1.04 | S. cerevisiae deletion strains, locus YDL185W, strain tfp1, active compounds read low 0.998 | S. cerevisiae deletion strains, locus YDL192W, strain arf1, active compounds read low 0.971 | S. cerevisiae deletion strains, locus YDR101C, strain arx1, active compounds read low 0.975 | S. cerevisiae deletion strains, locus YDR162C, strain NBP2, active compounds read low 1.01 | S. cerevisiae deletion strains, locus YDR318W, strain mcm21, active compounds read low 0.969 | S. cerevisiae deletion strains, locus YDR388W, active compounds read low 0.986 | S. cerevisiae deletion strains, locus YDR502C, strain sam2, active compounds read low 0.99 | S. cerevisiae deletion strains, locus YER110C, active compounds read low 1.01 | S. cerevisiae deletion strains, locus YER155C, strain BEM2, active compounds read low 1.01 | S. cerevisiae deletion strains, locus YER167W, strain BCK2, active compounds read low 1 | S. cerevisiae deletion strains, locus YGL078C, strain dbp3, active compounds read low 0.995 | S. cerevisiae deletion strains, locus YGL086W, strain mad1, active compounds read low 0.984 | S. cerevisiae deletion strains, locus YGL248W, strain PDE1, active compounds read low 1.02 | S. cerevisiae deletion strains, locus YGR078C, strain PAC10, active compounds read low 1.01 | S. cerevisiae deletion strains, locus YGR135W, strain pre9, active compounds read low 0.985 | S. cerevisiae deletion strains, locus YGR229C, strain SMI1, active compounds read low 1.06 | S. cerevisiae deletion strains, locus YHR079C, strain IRE1 (second series), active compounds read low 1 | S. cerevisiae deletion strains, locus YHR094C, strain hxt1, active compounds read low 0.972 | S. cerevisiae deletion strains, locus YHR129C, strain ARP1, active compounds read low 1.02 | S. cerevisiae deletion strains, locus YHR200W, strain rpn10, active compounds read low 0.985 | S. cerevisiae deletion strains, locus YIL066C, strain RNR3, active compounds read low 1.02 | S. cerevisiae deletion strains, locus YIL073C, strain SPO22, active compounds read low 0.951 | S. cerevisiae deletion strains, locus YIL125W, strain kgd1, active compounds read low 0.978 | S. cerevisiae deletion strains, locus YIR030C, strain dcg1, active compounds read low 0.986 | S. cerevisiae deletion strains, locus YJL095W, strain BCK1, active compounds read low 1.04 | S. cerevisiae deletion strains, locus YJL134W, strain LCB3, active compounds read low 1 | S. cerevisiae deletion strains, locus YJL168C, strain set2, active compounds read low 0.972 | S. cerevisiae deletion strains, locus YJL187C, strain SWE1 (second series), active compounds read low 1.02 | S. cerevisiae deletion strains, locus YKL009W, strain mrt4, active compounds read low 0.977 | S. cerevisiae deletion strains, locus YKL068W, active compounds read low 0.999 | S. cerevisiae deletion strains, locus YKL085W, strain MDH1 (second series), active compounds read low 0.971 | S. cerevisiae deletion strains, locus YKL085W, strain MDH1, active compounds read low 0.971 | S. cerevisiae deletion strains, locus YKR001C, strain vps1, active compounds read low 0.966 | S. cerevisiae deletion strains, locus YLR039C, strain RIC1, active compounds read low 1.03 | S. cerevisiae deletion strains, locus YLR058C, strain SHM2, active compounds read low 1.03 | S. cerevisiae deletion strains, locus YLR102C, strain apc9, active compounds read low 0.959 | S. cerevisiae deletion strains, locus YLR268W, strain sec22, active compounds read low 0.981 | S. cerevisiae deletion strains, locus YLR330W, strain CHS5, active compounds read low 1.02 | S. cerevisiae deletion strains, locus YLR371W, strain rom2, active compounds read low 0.977 | S. cerevisiae deletion strains, locus YLR418C, strain cdc73, active compounds read low 1.07 | S. cerevisiae deletion strains, locus YML016C, strain PPZ1, active compounds read low 1 | S. cerevisiae deletion strains, locus YML032C, strain rad52, active compounds read low 0.996 | S. cerevisiae deletion strains, locus YML124C, strain tub3, active compounds read low 0.967 | S. cerevisiae deletion strains, locus YMR078C, strain ctf18, active compounds read low 0.976 | S. cerevisiae deletion strains, locus YMR223W, strain ubp8, active compounds read low 1 | S. cerevisiae deletion strains, locus YMR307W, strain GAS1, active compounds read low 1.01 | S. cerevisiae deletion strains, locus YNL067W, strain RPL9B, active compounds read low 0.998 | S. cerevisiae deletion strains, locus YNL233W, strain BNI4, active compounds read low 1.03 | S. cerevisiae deletion strains, locus YNL250W, strain rad50, active compounds read low 1.05 | S. cerevisiae deletion strains, locus YNL271C, strain bni1, active compounds read low 0.981 | S. cerevisiae deletion strains, locus YNL298W, strain CLA4, active compounds read low 0.984 | S. cerevisiae deletion strains, locus YNL307C, strain MCK1, active compounds read low 0.952 | S. cerevisiae deletion strains, locus YNL322C, strain KRE1, active compounds read low 1 | S. cerevisiae deletion strains, locus YNR052C, strain pop2, active compounds read low 0.981 | S. cerevisiae deletion strains, locus YOL006C, strain TOP1, active compounds read low 1.21 | S. cerevisiae deletion strains, locus YOL012C, strain htz1 0.895 | S. cerevisiae deletion strains, locus YOL147C, strain pex11, active compounds read low 0.993 | S. cerevisiae deletion strains, locus YOR061W, strain CKA2, active compounds read low 1 | S. cerevisiae deletion strains, locus YOR069W, strain VPS5, active compounds read low 1 | S. cerevisiae deletion strains, locus YOR136W, strain idh2, active compounds read low 0.977 | S. cerevisiae deletion strains, locus YOR144C, strain elg1, active compounds read low 0.987 | S. cerevisiae deletion strains, locus YOR184W, strain ser1, active compounds read low 0.935 | S. cerevisiae deletion strains, locus YOR316C, strain cot1, active compounds read low 0.985 | S. cerevisiae deletion strains, locus YPL241C, strain CIN2, active compounds read low 1 | S. cerevisiae deletion strains, locus YPR119W, strain clb2, active compounds read low 0.969 | S. cerevisiae deletion strains, locus YPR141C, strain kar3, active compounds read low 0.982 | S. cerevisiae deletion strains, locus YPR163C, strain tif3, active compounds read low 0.977 | S. cerevisiae deletion strains, locus YPR167C, strain met16, active compounds read low 0.967 | S. cerevisiae deletion strains, strain wtn01, active compounds read low 0.994 | S. cerevisiae strains, strain wild type, active compounds read low 1.02
